Experimental data as given in PubChem BioAssay AID720518 (National Center for Advancing Translational Sciences (NCATS), 2013).
Records with an inconclusive call do not appear. Entries that show only a call come without a potency. Active and inactive are the calls of the source. The call rests on the fitted dose curve.

Test: qHTS for Inhibitors of Cell Surface uPA Generation: Wild-type Protective Antigen (WT-PrAg) Counterscreen for Cherry-picked Compounds
Conditions: cells, WT protective antigen toxicity counterscreen; series mostly up to 115 µM
Potency means the concentration at half of the fitted maximal effect.

| SMILES | Potency |
| --- | --- |
| Cc1ccc2sc(NNC(=O)c3ccc4c(c3)OCCO4)nc2c1C | inactive |
| COC(=O)C1=CN(Cc2ccc(F)cc2)C=C(C(=O)OC)C1c1ccc(O)c(OC)c1 | inactive |
| C=CS(=O)(=O)c1ccc(Oc2ccc(S(=O)(=O)C=C)cc2)cc1 | 65.6 µM (active) |
| CC1(C)CC(CCC(=O)NC(=S)Nc2ccccc2Cl)C(=O)O1 (stereo not given) | inactive |
| C#CCOCCOCCOCCNc1nc(N2CCOCC2)nc(N2CCN(C(=O)[C@H](CCC(=O)O)n3cc([C@@H](N)CCCCN)nn3)CC2)n1 | inactive |
| CCn1c2ccccc2c2n[nH]c(=S)nc21 | inactive |
| CCN1CCN(Cc2ccc(NC(=O)c3cc(NC(=O)c4cncc(-c5cccs5)c4)cc(OC)c3)cc2C(F)(F)F)CC1 | inactive |
| O=S(=O)(NCC(c1cccnc1)N1CCOCC1)c1ccccc1 (stereo not given) | inactive |
| Cc1ncc(CN2CCCC(C(=O)c3cccc(OC(C)C)c3)C2)s1 (stereo not given) | inactive |
| CCSC1=NCCN1S(=O)(=O)c1ccc(Cl)cc1 | inactive |
| C#CCN1C=C(C(=O)OCC)C(C)NS1(=O)=O (stereo not given) | inactive |
| Cc1ccc(-n2nc3c(c2NC(=O)c2ccc4c(c2)OCO4)CS(=O)C3)c(C)c1 (stereo not given) | inactive |
| COc1ccc(CCNC(=O)COC(=O)CNS(=O)(=O)c2ccc(SC)c([N+](=O)[O-])c2)cc1 | inactive |
| C=C(C(=O)O)C1CCC2(C)CCCC(C)(O)C2C1 (stereo not given) | inactive |
| CC(=O)c1c(C)n(-c2ccccc2Br)c2ccc(O)cc12 | inactive |
| Cc1ccc(N2C(=O)CC(N3CCN/C3=C3\CC/C(=C\c4ccccc4)C3=O)C2=O)cc1 (stereo not given) | inactive |
| CCOC(=O)c1ccc(N=Cc2c(O)n(-c3ccc(OC)cc3)c(=S)[nH]c2=O)cc1 | inactive |
| COc1ccc(CCNC(=O)Cn2c(=O)n(-c3cc(F)ccc3F)c(=O)c3sccc32)cc1OC | inactive |
| CC1=NN(C(N)=S)C(=O)C1N=Nc1ccccc1C(=O)O (stereo not given) | inactive |
| CCOC(=O)C1=C(C)N(Cc2ccccc2)C(=O)NC1c1ccc(OC)cc1 (stereo not given) | inactive |

| SMILES | Potency |
| --- | --- |
| Cc1ccc(C)c(N2N=C(C(=O)N(CC(C)C)c3c(N)n(Cc4ccccc4)c(=O)[nH]c3=O)CCC2=O)c1 | inactive |
| CC(C)Cn1cnc2c1c(=O)[nH]c(=O)n2Cc1ccccc1 | inactive |
| NC(=O)CC[C@H](NC(=O)c1ccc(F)cc1)C(=O)OCC(=O)Nc1c(F)c(F)c(F)c(F)c1F | inactive |
| O=C(O)c1cc(N=Nc2c(O)[nH]c3ccc([N+](=O)[O-])cc23)ccc1Cl | inactive |
| CN(CCCNC(=O)Cn1cccc1C(=O)c1ccccc1)C1CCCCC1 | inactive |
| Cc1cc(OC(C)C(=O)NCc2ccccn2)c2c(C)cc(=O)oc2c1 (stereo not given) | inactive |
| O=C(Nc1cccc(NC(=O)c2ccc(F)cc2)c1)c1ccc(F)cc1 | inactive |
| O=C(Nc1ccc(Cl)cc1)Nc1nnc(-c2ccncc2)s1 | inactive |
| O=C(NCCCn1cccn1)C1CCC(=O)N(Cc2ccccc2F)C1 (stereo not given) | inactive |
| O=C(C[n+]1ccccc1)Nc1ccccc1C(F)(F)F | inactive |
| COc1ccc(C(=O)c2sc(Nc3ccccc3)nc2N)cc1 | inactive |
| Cc1cc(C)c(NC(=O)Cn2nnc(C(=O)NCc3ccc4c(c3)OCO4)c2N)c(C)c1 | inactive |
| Clc1ccc(-c2nc3ccccn3c2CN2CCSCC2)cc1 | inactive |
| COc1ccc(CC(=O)Nc2nc(C)cs2)cc1OC | inactive |
| Cc1cc(=O)[nH]c2c(C)cc(S(=O)(=O)Nc3ccc(O)cc3)cc12 | inactive |
| Cc1[nH]c2ccccc2c1C(=O)C(C)OC(=O)c1ccccc1NCCO (stereo not given) | inactive |
| O=C(c1ccccn1)C1CCCN(Cc2cn[nH]c2-c2cc3ccccc3o2)C1 (stereo not given) | inactive |
| Nc1nc2ccc(Br)cc2o1 | inactive |
| Cc1nc2ncccn2c1-c1csc(Nc2ccc(S(N)(=O)=O)cc2)n1 | inactive |
| CN(CC(=O)NCc1ccco1)CC(=O)Nc1c(Cl)cccc1Cl | inactive |
